Rows were chosen to be rich in hits. Some 12% of all compounds tested hit in one or more screens of this group.
NS1 inh: influenza NS1 inhibition; 0.4% of 270,000 active; Potency, µM (titrated, usually from 46.1 µM), for the others: at the top dose activity, positive = more growth; further: potency means the concentration at half of the fitted maximal effect; actives are rising curves; nearly all actives have a fitted effect of over 50% in size
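OD600 was taken as the measure of yeast growth restored by compound in an NS1-expressing S. cerevisiae strain. Cells had been washed out of glucose medium and diluted 1:100 into galactose -URA medium, pH 6.0.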
SARS PLpro yeast: blocks SARS-CoV papain-like protease in a yeast assay. Potency, µM (top dose mostly 32.9 µM), inactives show top-dose activity, positive = growth rescue, actives largely listed as activators. S. cerevisiae expressing SARS-CoV PLpro, growth rescue. 0.19% of 330,000 active; further: potency means the concentration at half of the fitted maximal effect; 0% is about no effect; nearly all actives have a fitted effect of over 55% in size
Cycloheximide cs: counter-screen hit for Shiga toxin inhibitors, cycloheximide | cell reporter, cycloheximide protein synthesis inhibition counterscreen | max response, % | 12% of 300,000 active; in the data active means max response mostly above about 13%, no sharp cut-off; inactive means mostly below about 14%; further: read at 38.3 µM for the half of the compounds with a filed dose; 0% is about no effect
Shiga inhibitor: inhibitors of Shiga toxin in Vero cells; Vero cells, Shiga toxin protein synthesis inhibition reporter; inhibition, % at 38.7 µM; 9.2% of 290,000 active; in the data active means inhibition mostly above about 28%, no sharp cut-off; inactive means mostly below about 43%; further: 0% is about no effect
* = called active by the depositor; ? = inconclusive; nt = no result given; + = active, no number. Unless noted, the call rests on the fitted dose curve.

SMILES	NS1 inh	SARS PLpro yeast	Cycloheximide cs	Shiga inhibitor
CCOC(=O)c1ccc2nc(NC(=O)C(C)C)sc2c1	-32%	-27%	44*	59*
COc1ccc(OC)c(C(=O)CSc2nnnn2C)c1	-4%	0%	4	18
O=C(Nc1ccc2c(c1)OCO2)O[C@@H]1C[C@H]2CCCC(=O)N3CC[C@@H](C1)[C@@H]23	-14%	0%	7	8
O=C(NN/C(=N/S(=O)(=O)c1ccc(Cl)cc1)c1ccccc1)c1cccc(Cl)c1	-30%	0%	31*	81*
COc1ccc(NC(=O)CN(C)C(=O)C(C)Oc2ccc(Br)cc2)cc1 (configuration not stated)	nt	-1%	nt	nt
CCOc1cc(C(=O)Nc2cccc3ncccc23)cc(OCC)c1OCC	3%	0%	2	-3
O=C(c1cc(-c2ccccc2O)on1)N1CCOCC1	1%	5%	31*	80*
O=C(NCCC1CCCC1)C1CCC(=O)N(CCCN2CCCC2=O)C1 (configuration not stated)	16%	6%	-2	-6
COc1ccc(C(=O)c2oc3ccc(OC)cc3c2N)cc1	-16%	-24%	29*	70*
NC(=O)c1c(NC(=O)c2ccc(S(=O)(=O)N(CCCl)CCCl)cc2)sc2c1CCCCC2	12%	-7%	-6	-10
CC1(C)c2ccccc2-c2nc3ccccc3cc2C1O (configuration not stated)	-8%	3%	18*	16
CC1(C)Cn2c(nnc2-c2cccc(O)c2)S1	4%	-1%	24*	66*
Clc1ccc(Nc2ccc(NCc3ccccc3)nn2)cc1	-22%	12%	34*	60*
COCC1CCN(Cc2nc(COc3ccccc3)no2)C1 (configuration not stated)	6%	0%	15*	31*
CCn1cc(/C=C(\NC(=O)c2ccc(OC)c(OC)c2)C(=O)N2CCN(C)CC2)c2ccccc21	-3%	-1%	-3	-9
CC(C)(C)c1ccc(/C=N/NC(=S)Nc2cccnc2)cc1	nt	-16%	16*	61
COC(=O)Cc1cccc2c(=O)c3ccccc3oc12	-5%	0%	-3	22
COc1cc(SC)ccc1C(=O)NCCc1ccccc1	-23%	6%	49*	74*
COc1ccc(-c2cc(C(=O)OCC(=O)N(C)C)c3ccccc3n2)cc1	-29%	-13%	26*	30
Cc1cccc(Nc2nnc(SC3CCOC3=O)s2)c1C (configuration not stated)	nt	4%	9	27
CC(C)c1ccc(OCc2ccc(C(=O)O)o2)cc1	-44%	2%	35*	64*
COc1cccc(-c2nnc(SCC(=O)N3CCOCC3)o2)c1	-4%	-1%	22*	32
CN(C)/C=N/C(=S)Nc1ccc(Cl)c(Cl)c1	-3%	-3%	40*	111*
COc1ccc2cc(C(=O)CS(=O)(=O)c3ccccc3)c(=O)oc2c1	-3%	4%	21	25
CCCCN(C(=O)c1ccc2c(c1)S(=O)(=O)N=C1CCCCCN12)c1c(N)n(CCCC)c(=O)[nH]c1=O	nt	-1%	nt	nt
SMILES	NS1 inh	SARS PLpro yeast	Cycloheximide cs	Shiga inhibitor
O=C(Nc1ccc2c(c1)nc1n2CCOC1)c1ccco1	4%	-3%	33*	73*
C=CCNC(=O)N1CCCC(C(=O)c2cccc(Cl)c2)C1 (configuration not stated)	-1%	-1%	2	-1
CC(=O)CSc1nc2ccccc2s1	-7%	2%	25*	61
COc1ccc(OC)c(-c2cc(C(=O)N3CCOCC3)no2)c1	-11%	-2%	14*	17
COc1cccc(-c2nnc3n2N=C(c2c(OC)cccc2OC)CS3)c1	nt	nt	-2	-1
Cc1ccccc1OCc1nnc(SCC(=O)O)n1-c1cccc(Cl)c1	?	0%	-2	-17
CC(=O)N1c2ccc(S(=O)(=O)NCCC(=O)N3CCCC(C)C3)cc2CC1C (configuration not stated)	2%	-4%	4	-8
O=C(COC(=O)c1c2c(nc3ccccc13)CCCC2)c1cccs1	-114%	-25%	23*	46
CCCn1nnnc1SCC(=O)c1ccc2c(c1)OCCO2	0%	-6%	36*	74*
COc1ccc(-c2cc(C(=O)N3CCN(S(=O)(=O)c4ccc(C)cc4)CC3)[nH]n2)cc1	20%	3%	1	6
Cc1cccn2c(=O)c(/C=C(\C#N)C(=O)NCc3ccccc3)c(N3CCC(C(N)=O)CC3)nc12	2%	1%	1	-10
CCS(=O)(=O)c1ccc2oc(Nc3cccc(OC)c3)nc2c1	nt	0%	20*	41
Cc1cc(-c2ccc3ccccc3c2)n2ncnc2n1	nt	-3%	13	6
CC(C)C(=O)Nc1nc2cc3c(cc2s1)OCCO3	0%	-1%	55*	93*
O=C(CN1C(=O)/C(=C2/SC(=S)N(CCS(=O)(=O)O)C2=O)c2ccccc21)Nc1cccc(Br)c1	nt	0%	nt	nt
CCOc1ccc2nc(SCCNS(=O)(=O)c3ccccc3)sc2c1	-2%	0%	1	-5
COc1ccc(C(=O)C2CCCN(Cc3ccc4nonc4c3)C2)c(OC)c1 (configuration not stated)	-2%	0%	0	-1
COc1cccc(-c2nnc3n2N=C(c2ccccc2OC)CS3)c1	nt	nt	2	-7
COc1ccc(/C=C/C(=O)c2c(O)cc(C)oc2=O)c(OC)c1	7%	2%	24*	8
O=C(CNC(=O)c1ccccc1F)OCCCOC(=O)CNC(=O)c1ccccc1F	nt	0%	nt	nt
CCOC(=O)C1(C)Oc2cccnc2NC1=O (configuration not stated)	-2%	0%	1	10
Cc1cc(Cl)ccc1OCc1nc(-c2ccc(O)cc2)n[nH]1	-147%	-10%	25	29
Cc1cccc(N/N=C/c2ccncc2)c1	-52%	-6%	34*	45*
CC(C)(C)c1ccc(S(=O)(=O)Nc2ccc(C(=O)N3CCCC3)cc2)cc1	12%	-5%	9	-6
Cc1cc(C(=O)OCn2nnc3ccccc3c2=O)c(C)n1-c1ccccc1	?	-1%	62*	69*
SMILES	NS1 inh	SARS PLpro yeast	Cycloheximide cs	Shiga inhibitor
Cc1nc2ccccn2c1C(=O)N/N=C/c1ccc2c(c1)OCO2	-3%	10%	59*	88*
NNC(=O)CCS(=O)(=O)c1ccc2ccccc2c1	19%	6%	-1	2
COC1CCN(C(=O)C2CCC(=O)N(CCc3cccc(F)c3)C2)CC1 (configuration not stated)	-10%	-1%	28*	23
Cc1[nH]c2ccccc2c1/C=N/NS(=O)(=O)c1ccccc1	nt	1%	5	6
Cc1cccc(C(=O)Nc2cccc(C(=O)N/N=C/c3ccc4c(c3)OCO4)c2)c1	-4%	0%	40*	79*
CCOCCCNCc1ccc(OCc2ccccc2C)c(OC)c1	-7%	0%	-3	-2
COC(=O)c1ccc(NC(=O)CSc2nn3c(=O)c(C)nnc3s2)cc1	-3%	-5%	-1	-11
Cc1cccn2cc(CNS(=O)(=O)c3ccc4ccccc4c3)nc12	1%	2%	-6	-5
O=c1[nH]c(SCc2ccccc2)nc2[nH]ncc12	nt	1%	13	28*
C/C(=N\NC(=O)c1cccc(N/N=C(\C)c2ccncc2)c1)c1ccncc1	nt	1%	15	5
CCCCN1C(=O)c2ccc(C(=O)NC3=NCCS3)cc2C1=O	-48%	-20%	20*	34

Compound activity as filed in PubChem.
